Whole data set: some 39,000 sequences, median “fluorescence intensity (a.u.)” near 4,300, cut for the highest 2% near 39,000. The entries come from a sample that favours the highest values as a whole.
What follows are sequences tested against T1, OsSMF1 (Oryza sativa, UniProt Q6ZLB0 1-436) (assay: protein-binding microarray (RPBM); PBS, 2% BSA, 51.3 ng/ul salmon testes DNA, 50 uM zinc acetate, 200 nM TF, 25 C, 1 h; high values mean tight binding). Conditions: protein: recombinant; tags: N-terminal polyhistidine and DsRed monomer fusion (pET32a); chain copies: 2; label: CyDye5-dUTP incorporated in the synthesized complementary strand; 3' TTTTT single-stranded linker to array surface; dsDNA, one strand shown.
T1 sequence: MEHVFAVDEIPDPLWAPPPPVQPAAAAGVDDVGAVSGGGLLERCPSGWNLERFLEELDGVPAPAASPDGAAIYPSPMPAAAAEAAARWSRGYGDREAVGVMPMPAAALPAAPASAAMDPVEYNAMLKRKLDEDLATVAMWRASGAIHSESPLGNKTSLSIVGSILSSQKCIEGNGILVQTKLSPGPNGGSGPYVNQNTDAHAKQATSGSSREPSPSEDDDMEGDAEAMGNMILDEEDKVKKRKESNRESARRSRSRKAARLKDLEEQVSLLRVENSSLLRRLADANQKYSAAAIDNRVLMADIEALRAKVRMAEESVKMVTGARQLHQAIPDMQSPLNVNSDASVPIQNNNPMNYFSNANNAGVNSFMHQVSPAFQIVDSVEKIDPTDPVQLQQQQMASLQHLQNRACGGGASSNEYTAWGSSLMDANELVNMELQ
Outline: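 Per-feature fluorescence intensity (arbitrary units), read on an Axon 4000B scanner, is the binding signal. Transcription factors carrying an N-terminal polyhistidine tag and DsRed fusion were expressed in E. coli BL21-CodonPlus and purified on Ni–NTA. A custom Agilent array, made double-stranded by primer extension with Cy5-dUTP and blocked with 2% BSA, was incubated with 200 nM protein in PBS, 2% BSA, salmon testes DNA and 50 µM zinc acetate at 25 °C for 1 h and then washed.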

Sequence	binding signal
CGCCGCCTGCCCCTGCGCCTGCAGCCTCTGCGCCTCCTGCCGGAGTCACCTAGTGCAG	3560 fluorescence intensity (a.u.)
GTCCGTCTTGTTTTCTCCTGCGTCACAATTGTCCCGTATTCGGAGTCACCTAGTGCAG	4280 fluorescence intensity (a.u.)
AGAATCGCTTATATTATGGGACGGACGTAACATATAGAAGCGGAGTCACCTAGTGCAG	41100 fluorescence intensity (a.u.)
ATATTCCACCAAGCAAAAGCCACATCATGCTGTGCTGTGCCGGAGTCACCTAGTGCAG	6050 fluorescence intensity (a.u.)
CACCCGACTCAGATACCCGAATCCACGTCAGCCCAGAGCCCGGAGTCACCTAGTGCAG	14300 fluorescence intensity (a.u.)
GCGTGGGGCGCCGGTGGCGGAGGGTGGGGACGACAACCAGCGGAGTCACCTAGTGCAG	65500 fluorescence intensity (a.u.)
TTAAATGCACCCCTACTCAACCCCTCAATCGACGTGTTGGCGGAGTCACCTAGTGCAG	4180 fluorescence intensity (a.u.)
AGGCGGTTTTGGCTGATGTGGCGTCTACGTGGCTTGTTTGCGGAGTCACCTAGTGCAG	25300 fluorescence intensity (a.u.)
TGCAAATTGTGCTTTTCTATTCTGTTGTGTCTTCTGCTTTCGGAGTCACCTAGTGCAG	40700 fluorescence intensity (a.u.)
CACGAGTGCCTCTCCGTCATGCTCCACGACAGCTGCAGCCCGGAGTCACCTAGTGCAG	4760 fluorescence intensity (a.u.)
CATATTCTGATATTCCCATCCACGTCAGCATTTCCCCACCCGGAGTCACCTAGTGCAG	41000 fluorescence intensity (a.u.)
CGGAGGGAGTATAAAAGAACAATACTTCTATAAATTTTGTCGGAGTCACCTAGTGCAG	40300 fluorescence intensity (a.u.)
GACGACCTTGGCACCCAGCTTCCGTCACTCGCTCGCCGCGCGGAGTCACCTAGTGCAG	3220 fluorescence intensity (a.u.)
TCAGGATGACTCGAAGTCGAATCCGCGTAATACGCTGGCGCGGAGTCACCTAGTGCAG	3370 fluorescence intensity (a.u.)
ACTAAATCCTCAACCACCTCATATGTTTATGTACCATCGACGGAGTCACCTAGTGCAG	3510 fluorescence intensity (a.u.)
TCCAGTTGTGCGTGGAGATGTTGGTGAAGAGCTTCCGCTGCGGAGTCACCTAGTGCAG	4270 fluorescence intensity (a.u.)
TCGAAGAAGCCCTTTATTTCTCTTTTCGATACTCACACAACGGAGTCACCTAGTGCAG	3260 fluorescence intensity (a.u.)
AATAGGAAATAAACATTACTGAGAAAAGGGCTCATGTTGGCGGAGTCACCTAGTGCAG	29300 fluorescence intensity (a.u.)
ACAATTTTAATGAAATCGTACATTATACTATATATGTTTTCGGAGTCACCTAGTGCAG	3150 fluorescence intensity (a.u.)
CATCACGCTGACGTGTCCTTTCGTTTGGACACGGACATCTCGGAGTCACCTAGTGCAG	15000 fluorescence intensity (a.u.)
TCAAGATCCAACAGCTTGTCTCGTGCTCGTCACAGCTTCTCGGAGTCACCTAGTGCAG	3230 fluorescence intensity (a.u.)
TATTTGGTTTTGTAGGGGTTGGTTTGGGAAAATTGGAAAGCGGAGTCACCTAGTGCAG	4240 fluorescence intensity (a.u.)
TTAACCCCGTCACGTCACCTCTCTCTCTCTCTACCGTCTCCGGAGTCACCTAGTGCAG	9720 fluorescence intensity (a.u.)
ACCATCCGAGCTGTCAAGATCCGACGTGGGTTGTGAAGGCCGGAGTCACCTAGTGCAG	8700 fluorescence intensity (a.u.)
ATAATTTGGTGTTACAGTAAACATTTGCTAATAATGGATTCGGAGTCACCTAGTGCAG	49500 fluorescence intensity (a.u.)
